Compounds with a hit are over-represented: about 7.3% of the library has one in this group of screens.
FLuc counter: qHTS profiling assay for firefly luciferase inhibitor/activator using purifed enzyme and Km concentrations of substrates (counterscreen for miR-21 project). purified FLuc, Km substrates, luminescence inhibition. Potency, µM (series often up to 57.5 µM), hits mostly inhibitors. 360,000 compounds, 6.9% hits. AID 588342, 2011; note: nearly all actives have a fitted effect of over 55% in size
Target sequence (P08659 whole entry, looked up): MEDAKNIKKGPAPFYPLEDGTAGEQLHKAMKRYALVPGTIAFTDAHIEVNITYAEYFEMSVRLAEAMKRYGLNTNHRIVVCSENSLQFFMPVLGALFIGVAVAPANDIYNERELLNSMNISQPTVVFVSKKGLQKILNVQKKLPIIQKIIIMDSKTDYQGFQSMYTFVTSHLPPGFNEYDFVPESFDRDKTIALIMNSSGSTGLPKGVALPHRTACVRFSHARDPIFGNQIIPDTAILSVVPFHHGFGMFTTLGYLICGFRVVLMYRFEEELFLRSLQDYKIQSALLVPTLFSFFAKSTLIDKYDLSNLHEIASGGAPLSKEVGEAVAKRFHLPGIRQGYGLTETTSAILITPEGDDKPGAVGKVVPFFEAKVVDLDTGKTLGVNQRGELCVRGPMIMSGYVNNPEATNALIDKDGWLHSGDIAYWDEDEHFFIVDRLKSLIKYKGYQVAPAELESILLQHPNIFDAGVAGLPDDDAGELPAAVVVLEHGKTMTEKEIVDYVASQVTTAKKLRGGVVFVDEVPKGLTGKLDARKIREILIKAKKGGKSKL
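Purified P. pyralis luciferase (10nM final) with 10uM D-luciferin and 10uM ATP (Km levels) in 50mM Tris acetate pH 7.5, 10mM Mg acetate, 0.01% Tween-20, 0.05% BSA; qHTS 6-point titration, ~60 µM downward; luminescence read.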
ELG1 genotox: qHTS screen for small molecules that induce genotoxicity in human embryonic kidney (HEK293T) cells expressing luciferase-tagged ELG1; HEK293T ELG1-luciferase reporter, luminescence, 16 h; Potency, µM (titrated, usually from 46 µM), most hits filed as activators; 330,000 compounds, 1.3% hits; AID 504466, 2011; note: nearly all actives have a fitted effect of over 60% in size
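HEK293T cells expressing luciferase-tagged ELG1 were exposed to compound or DMSO vehicle for 16 hr at 37 °C and 5% CO2. Luciferase activity was then measured with ONE-Glo after 30 min at room temperature.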
Luc counter: Counterscreen for Luciferase (Kinase-Glo TM) Inhibition; Potency, µM (highest dose often 38.3 µM), usual class: inhibitors; 200,000 compounds, 0.28% hits; Kinase-Glo luciferase, ATP luminescence, 8 min; Luciferin 4-monooxygenase (Photuris pensylvanica), Q27757; AID 1379, 2008; note: nearly all actives have a fitted effect of over 60% in size
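Inhibition of Kinase-Glo luciferase light generation was assessed at 10 uM ATP in pH 7.2 imidazole buffer, with luminescence measured after eight minutes at ambient temperature.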
SMN2 splice enh: qHTS Assay for Enhancers of SMN2 Splice Variant Expression | HEK293 SMN2-luciferase splicing reporter, luminescence, 30-36 h | Potency, µM (highest dose often 46.1 µM), most hits filed as activators | 210,000 compounds, 2.8% hits | AID 1458, 2008; note: nearly all actives have a fitted effect of over 55% in size
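HEK293 cells carry an SMN2 […]–luciferase reporter in which exon 7 inclusion puts luciferase in frame. Cells were plated 10-12 h before compound addition, then incubated 30-36 h at 37C. ONE-Glo luminescence was read; sodium butyrate at 4.5 mM final served as control.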
Rab9 prom act: qHTS Assay for Rab9 Promoter Activators | 320,000 compounds, 2.8% hits | Huh7 Rab9 promoter-luciferase reporter, luminescence, 24 h | AID 485297, 2010 | Potency, µM (titrated, usually from 9.22 µM), hits mostly activators; note: nearly all actives have a fitted effect of over 60% in size
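Luminescence read-out: Huh7 cells stably expressing Rab9-luciferase, treated 24 h with compound at 37 °C, then lysed with luciferase reagent for 10 min at ambient before reading.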
NPC1 prom act: qHTS Assay for NPC1 Promoter Activators; AID 485313, 2010; 320,000 compounds, 2.4% hits; Huh7 NPC1 promoter luciferase reporter, 24 h; Potency, µM (highest dose often 9.22 µM), most hits filed as activators; note: nearly all actives have a fitted effect of over 60% in size
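Huh7 reporter cells (NPC1 promoter driving luciferase) are dosed with compound for 24 h at 37 °C, 5% CO2; luciferase detection reagent is then added and luminescence measured after 10 min at ambient temperature.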
Hits are given with their value; . = inactive; ? = inconclusive; / = no result given; [ ] = remark or other dose. Calls come from the whole dose curve; as a rule, active = well fitted curve in the direction sought with a large enough effect; inconclusive = small, poorly fitted or top-dose-only effect, or another doubt; inactive = no such curve, though single readings can be large; an effect the other way counts as inactive or inconclusive.

SMILES	FLuc counter	ELG1 genotox	Luc counter	SMN2 splice enh	Rab9 prom act	NPC1 prom act
Cc1cc(C)n2nc(C(=O)OCC(=O)Nc3ccc4c(c3)OCO4)nc2n1	.	.	.	.	.	.
CCc1ccc(NC(=O)Nc2ccon2)cc1	7.57µM	?	/	/	2.51µM	2.24µM
Cc1ccc(SCc2cc(=O)n3ccsc3n2)c(C)c1	15.1µM	?	.	12.6µM	3.16µM	?
CC(C)c1ccc(-c2cc(C(=O)N3N=C(C(F)F)CC3(O)C(F)F)c3ccccc3n2)cc1 (configuration not stated)	1.51µM	?	.	?	?	?
COc1cccc(/C=C/C(=O)Nc2ccc3[nH]c(=O)[nH]c3c2)c1	9.5µM	.	.	?	.	.
CCN(CC)c1ccc(/C=C/c2cc(-c3ccccc3)c3ccccc3n2)cc1	?	.	/	/	.	.
CC(NC(=O)c1cc2ccccc2o1)c1ccccc1 (configuration not stated)	.	.	.	/	.	.
O=C(NC1CCCCC1)c1cc(-c2ccccc2O)on1	?	21µM	/	/	?	?
CCCCCCc1ccc(-c2ncc(N)cn2)cc1	12µM	?	.	11µM	?	.
COc1cc(C(=O)Nc2ccccc2OCc2cc(=O)n3cc(C)sc3n2)cc(OC)c1OC	.	/	/	.	/	/
C=CCNC(=S)NNC(=O)c1cc(C)nc2ccccc12	.	.	.	.	.	.
Cc1nc(C)c(C(=O)Nc2ncc([N+](=O)[O-])s2)o1	1.9µM	?	?	0.891µM	?	?
O=[N+]([O-])c1ccc(N/N=C/c2cccnc2)cc1	?	.	/	/	.	.
Cc1ccc(/C=N/N2C(=O)c3ccccc3NC2c2ccc(C)cc2)cc1 (configuration not stated)	?	?	.	13µM	?	.
Cc1ccc(-c2nc3cccnc3s2)cc1NC(=O)C(C)C	11µM	/	/	/	/	/
COc1ccc(-c2cc3nnc(-c4ccccc4)nc3s2)cc1	0.17µM	?	.	0.71µM	?	.
COc1ccc(NC(=O)c2oc3ccccc3c2NC(=O)c2cc3ccccc3o2)cc1	?	/	/	.	/	/
CCOc1ccc(/C=N/NC(=O)c2ccc(Cn3cc([N+](=O)[O-])cn3)o2)cc1	4.8µM	/	.	.	/	/
COc1ccc(-c2nnc(-c3ccc(N)cc3)o2)cc1	3.4µM	7.3µM	.	13µM	?	?
O=C1C2C(C(=O)N1c1ccc3c(c1)OCO3)C1C=CC2C12CC2 (configuration not stated)	17µM	.	.	.	.	.
CCN(CC)c1ccc(/C=N/NC(=O)c2nnn(-c3nonc3N)c2C(C)C)c(O)c1	19µM	.	/	/	.	.
O=C(CSc1nnc(NC(=O)c2ccccc2F)s1)NC1CC1	15µM	.	/	/	?	?
Cc1ccc(N2CCN(C(=O)c3cnn(-c4ccc(F)cc4F)c3C3CCN(C(=O)OC(C)(C)C)CC3)CC2)c(C)c1	.	/	/	/	/	/
Cc1ccccc1-c1noc(-c2ccc(N3CCCC3)c([N+](=O)[O-])c2)n1	13.5µM	/	/	/	/	/
COc1cccc(CNC(=O)CSC2=Nc3ccccc3N=C(c3ccc(F)cc3)C2)c1	.	/	/	/	/	/
SMILES	FLuc counter	ELG1 genotox	Luc counter	SMN2 splice enh	Rab9 prom act	NPC1 prom act
CC(=O)Nc1ccc(NC(=O)[C@@H]2CCCC[C@@H]2C(=O)O)cc1	.	.	.	.	.	.
CCOc1ccc(C2C=C(c3ccccc3)Nc3nnnn32)cc1 (configuration not stated)	.	?	.	.	1.6µM	2.8µM
CCOc1ccc(CCNC(=O)Cn2nc(-c3ccc(C)cc3)ccc2=O)cc1OCC	.	/	/	/	/	/
COc1ccccc1C(=O)Nc1nnc(SCC(=O)NC2CCCC2)s1	4.8µM	2.3µM	/	/	/	0.63µM
CCn1c(SCC(=O)N2CCC(C)CC2)nnc1-c1ccccc1O	.	/	/	/	/	/
Nc1nc(SCc2ccccc2[N+](=O)[O-])c2[nH]cnc2n1	/	/	.[7.66 µM]	.[9.22 µM]	/	/
Cc1ccc(/C=C/c2onc(C)c2S(=O)(=O)N2CCC(C(=O)N(CCC(C)C)Cc3ccco3)CC2)cc1	.	/	/	/	/	/
C/C=C\C=C/C(=O)Nc1cccc(C2=NOC3(C2)C[C@H](C(N)=O)N(C(=O)Cc2ccc([N+](=O)[O-])cc2)C3)c1 (some centres not stated)	21.3µM	.	/	/	.	.
O=[N+]([O-])c1ccc(Nc2ccccc2)c2nonc12	.	.	/	/	.	.
COc1ccc(NC(=O)C(C)NS(=O)(=O)c2ccccc2)cc1Cl (configuration not stated)	.	.	.	.	.	.
CN(Cc1ccccc1)C(=O)[C@H](Cc1ccc2ccccc2c1)NC(=O)[C@@H]1C[C@@H](O)CN1C(=O)c1cn(C)c2ccccc12	/	/	.	/	/	/
CCCC(=O)c1ccc(N2CCN(C(=O)OCC)CC2)c(F)c1	.	.	.	.	.	.
CN(C)C=Nc1ccc(Cl)c(Cl)c1	.	.	/	/	.	.
COc1ccc(CCNC(=O)Cn2nc(-c3ccc(Cl)cc3)ccc2=O)cc1OC	.	/	/	/	/	/
C1CCOC1	/	/	/	.	/	/
Clc1ccc(-c2csc(Nc3cccnc3)n2)cc1	.	.	/	/	.	?
Clc1ccccc1-c1nnc(COc2ccccc2)o1	21µM	/	/	13µM	/	/
Cc1ccc(C(O)C2=CCCC2=O)cc1 (configuration not stated)	/	/	.	.	/	/
COc1ccccc1Nc1nc2c(s1)CCC2	15µM	.	.	.	.	.
O=C(/C=C/Nc1ccc(F)cc1)c1ccc(Br)cc1	2.1µM	?	.	13µM	1.4µM	2µM
CC(C)Oc1ccccc1C1CC(=O)Nc2cc3c(cc21)OCCO3 (configuration not stated)	.	.	.	.	.	.
CCc1ccc(/C=C2\Oc3cc(OC(=O)N4CCOCC4)ccc3C2=O)cc1	7.6µM	.	.	.	.	.
CCOc1ccc(-n2c(SC(C)C(=O)OC)nc3c([nH]c4ccccc43)c2=O)cc1 (configuration not stated)	.	/	/	/	/	/
Cc1cccc(OCC(=O)Nc2cccc(-c3nc4ccccc4s3)c2)c1	6µM	/	/	3.2µM	/	/
O=C(Nc1nc(-c2ccccc2)ns1)c1ccncc1	11µM	.	/	/	.	.
COc1ccc(NC(=O)/C=C2\SC(=O)NC2=O)cc1	12µM	.	.	.	.	.
O=C(Nc1cnccn1)c1csc2ccccc12	19µM	?	.	?	?	.
COCCCNC(=O)c1ccccc1Oc1ccccc1	.	.	.	.	.	.
COc1ccc(/C=C/C(=O)/C=C/c2ccc(OC)cc2OC)c(OC)c1	/	/	.	.	/	/
CC(C)NC(=O)N1[C@H](c2cccs2)[C@@H](C)C(=O)[C@@H](C)[C@@H]1c1cccs1	.	/	/	/	/	/

Screening data as filed in PubChem.
